Data on four compounds can be found in PubChem BioAssay (EPA / NIEHS).

Settings in all cases: mRNA level, 48 h; actives raise or lower the signal
Read-out in assay [1]: CFLAR gene, CFLAR (gene 8837)
Kind of assay: LTEA_HepaRG_CFLAR: Life Technologies and Expression Analysis (LTEA) Assay for CFLAR gene using HepaRG (AID 2283455). The procedure, abridged: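 HepaRG cells were plated for 48 h, switched to serum-free induction medium, then exposed in duplicate for 48 h to 8 concentrations (top 100 uM, half-log steps, 0.5% DMSO). CFLAR mRNA was measured by qRT-PCR, normalized to ACTB, GAPDH and POLR2A.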

Read-out in assay [2]: Forkhead box O1 (FOXO1), FOXO1 (gene 2308)
The assay is described as follows: LTEA_HepaRG_FOXO1: Life Technologies and Expression Analysis (LTEA) Assay for Forkhead box O1 (FOXO1) using HepaRG (AID 2283456). The essentials: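 Differentiated human HepaRG cells in serum-free induction medium were exposed in duplicate for 48 h to eight half-log concentrations (top 100 uM, 0.5% DMSO). FOXO1 mRNA was measured by TaqMan qRT-PCR, normalised to ACTB, GAPDH and POLR2A, and fitted bidirectionally against DMSO.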

Read-out in assay [3]: growth arrest and DNA damage 45 (GADD45A), GADD45A (gene 1647)
Kind of assay: LTEA_HepaRG_GADD45A: Life Technologies and Expression Analysis (LTEA) Assay for growth arrest and DNA damage 45 (GADD45A) using HepaRG (AID 2283458). The essentials: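 Differentiated HepaRG cells exposed 48 h in serum-free induction medium to 8 concentrations, top 100 uM in half-log steps, 0.5% DMSO. GADD45A mRNA quantified by qRT-PCR, normalized to ACTB, GAPDH and POLR2A; bidirectional fit versus DMSO.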

Read-out in assay [4]: ABC Transporter (ABCB1), ABCB1 (gene 5243)
The assay is described as follows: LTEA_HepaRG_ABCB1: Life Technologies and Expression Analysis (LTEA) Assay for ABC Transporter (ABCB1) using HepaRG (AID 2283460). The procedure, abridged:
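Differentiated human HepaRG cells, plated 48 h then switched to serum-free induction medium, were exposed in duplicate to eight half-log concentrations up to 100 uM in 0.5% DMSO for 48 h. ABCB1 mRNA was measured by TaqMan qRT-PCR, normalized to ACTB/GAPDH/POLR2A.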

Read-out in assay [5]: growth arrest and DNA damage 45 (GADD45B), GADD45B (gene 4616)
Kind of assay: LTEA_HepaRG_GADD45B: Life Technologies and Expression Analysis (LTEA) Assay for growth arrest and DNA damage 45 (GADD45B) using HepaRG (AID 2283461). The procedure, abridged:
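Human HepaRG monolayers receive chemicals for 48 h at eight half-log concentrations, highest 100 uM, in 0.5% DMSO. Expression is measured by TaqMan qRT-PCR and normalized to ACTB, GAPDH and POLR2A.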

Read-out in assay [6]: ABC Transporter (ABCC3), ABCC3 (gene 8714)
Kind of assay: LTEA_HepaRG_ABCC3: Life Technologies and Expression Analysis (LTEA) Assay for ABC Transporter (ABCC3) using HepaRG (AID 2283462). The procedure, abridged:
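Transcriptional change of ABCC3 in HepaRG after 48 h treatment, determined by qRT-PCR normalized to endogenous controls. Concentrations spanned eight half-log steps to 100 uM in 0.5% DMSO.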

Read-out in assay [7]: ABC Transporter (ABCB11), ABCB11 (gene 8647)
Kind of assay: LTEA_HepaRG_ABCB11: Life Technologies and Expression Analysis (LTEA) Assay for ABC Transporter (ABCB11) using HepaRG (AID 2283463). The procedure, abridged:
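Differentiated human HepaRG cells were exposed for 48 h in serum-free induction medium to eight half-log concentrations up to 100 uM in 0.5% DMSO. ABCB11 mRNA was quantified by qRT-PCR, normalized to ACTB, GAPDH and POLR2A, and fitted bidirectionally versus DMSO.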

Read-out in assay [8]: ABC Transporter (ABCC2), ABCC2 (gene 1244)
The assay is described as follows: LTEA_HepaRG_ABCC2: Life Technologies and Expression Analysis (LTEA) Assay for ABC Transporter (ABCC2) using HepaRG (AID 2283464). The procedure, abridged: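 After plating and 48 h culture, HepaRG medium is replaced with serum-free induction medium and chemicals are added (8 concentrations, max 100 uM, 0.5% DMSO) for 48 h. Total RNA then undergoes qRT-PCR for ABCC2 with housekeeping normalization.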

Read-out in assay [9]: Broad substrate specificity ATP-binding cassette transporter ABCG2 (Homo sapiens) (UniProt Q9UNQ0)
Kind of assay: LTEA_HepaRG_ABCG2: Life Technologies and Expression Analysis (LTEA) Assay for ABC Transporter (ABCG2) using HepaRG (AID 2283465). The procedure, abridged:
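Differentiated HepaRG cells in serum-free induction medium were exposed for 48 h, in duplicate, to eight half-log concentrations up to 100 uM in 0.5% DMSO. ABCG2 mRNA was measured by TaqMan qRT-PCR, normalized to ACTB, GAPDH and POLR2A, and fitted bidirectionally versus DMSO.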

Read-out in assay [10]: ATP-citrate lyase (ACLY), ACLY (gene 47)
The assay is described as follows: LTEA_HepaRG_ACLY: Life Technologies and Expression Analysis (LTEA) Assay for ATP-citrate lyase (ACLY) using HepaRG (AID 2283466). The procedure, abridged:
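Differentiated human HepaRG cells in serum-free induction medium exposed 48 h, in duplicate, to eight half-log concentrations from 100 uM top in 0.5% DMSO; ACLY mRNA measured by qRT-PCR, normalized to ACTB, GAPDH, POLR2A, fitted bidirectionally versus DMSO.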

Read-out in assay [11]: Peroxisomal acyl-coenzyme A oxidase 1 (ACOX1) gene, ACOX1 (gene 51)
The assay is described as follows: LTEA_HepaRG_ACOX1: Life Technologies and Expression Analysis (LTEA) Assay for Peroxisomal acyl-coenzyme A oxidase 1 (ACOX1) gene using HepaRG (AID 2283467). The procedure, abridged: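 Differentiated human HepaRG cells were exposed in duplicate for 48 h in serum-free induction medium to eight half-log concentrations up to 100 uM in 0.5% DMSO. ACOX1 mRNA was then quantified by TaqMan qRT-PCR, normalized to ACTB, GAPDH and POLR2A.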

Read-out in assay [12]: Alkaline Phosphatase, Placental (ALPP) gene, ALPP (gene 250)
The assay is described as follows: LTEA_HepaRG_ALPP: Life Technologies and Expression Analysis (LTEA) Assay for Alkaline Phosphatase, Placental (ALPP) gene using HepaRG (AID 2283468). The essentials: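 Using human liver HepaRG cells, chemicals are tested in duplicate over 48 h at half-log concentrations topping at 100 uM; phenobarbital 1 mM serves as induction control. ALPP mRNA change by qRT-PCR, bidirectional fit against vehicle.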

Read-out in assay [13]: Bcl-2 (BAD) gene, BAD (gene 572)
Kind of assay: LTEA_HepaRG_BAD: Life Technologies and Expression Analysis (LTEA) Assay for Bcl-2 (BAD) gene using HepaRG (AID 2283469). The procedure, abridged: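 Differentiated human HepaRG cells in serum-free induction medium were exposed in duplicate for 48 h to eight concentrations (top 100 uM, half-log steps, 0.5% DMSO). BAD mRNA was quantified by qRT-PCR normalised to ACTB, GAPDH and POLR2A, with bidirectional fitting versus DMSO.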

Read-out in assay [14]: Bcl-2 (BAX) gene, BAX (gene 581)
Kind of assay: LTEA_HepaRG_BAX: Life Technologies and Expression Analysis (LTEA) Assay for Bcl-2 (BAX) gene using HepaRG (AID 2283470). The essentials:
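Differentiated HepaRG cells exposed 48 h in serum-free induction medium, eight half-log concentrations from 100 uM, in duplicate, 0.5% DMSO vehicle. BAX mRNA by TaqMan qRT-PCR, normalised to ACTB, GAPDH and POLR2A.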

Read-out in a further assay: BCL2L11 (gene 10018)
The assay is described as follows: LTEA_HepaRG_BCL2L11: Life Technologies and Expression Analysis (LTEA) Assay for Bcl-2 (BCL2L11) gene using HepaRG (AID 2283473). The procedure, abridged: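 Human hepatic HepaRG cultures are treated 48 h with test chemicals (maximum 100 uM, 0.5% DMSO vehicle). Expression of BCL2L11 is measured by qRT-PCR against ACTB, GAPDH and POLR2A, with activity in either direction scored relative to vehicle.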

Read-out in assay [15]: Apolipoprotein A-V (APOA5) gene, APOA5 (gene 116519)
The assay is described as follows: LTEA_HepaRG_APOA5: Life Technologies and Expression Analysis (LTEA) Assay for Apolipoprotein A-V (APOA5) gene using HepaRG (AID 2283474). The essentials:
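Concentration-response of APOA5 expression in HepaRG: eight half-log doses to 100 uM, 48 h, qRT-PCR normalized to ACTB/GAPDH/POLR2A, bidirectional fitting with 0.5% DMSO as baseline.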

Read-out in assay [16]: Alpha-fetoprotein (AFP) gene, AFP (gene 174)
Kind of assay: LTEA_HepaRG_AFP: Life Technologies and Expression Analysis (LTEA) Assay for Alpha-fetoprotein (AFP) gene using HepaRG (AID 2283472). The procedure, abridged:
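Differentiated human HepaRG cells exposed 48 h in serum-free induction medium, 8-point half-log series from 100 uM in 0.5% DMSO, duplicate. AFP mRNA by qRT-PCR, normalized to ACTB, GAPDH, POLR2A; bidirectional fit vs DMSO.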

Read-out in assay [17]: adenosine kinase (ADK) gene, ADK (gene 132)
The assay is described as follows: LTEA_HepaRG_ADK: Life Technologies and Expression Analysis (LTEA) Assay for adenosine kinase (ADK) gene using HepaRG (AID 2283471). The essentials:
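Following 48 h exposure of HepaRG cells in 0.5% DMSO (top concentration 100 uM, duplicate wells), ADK mRNA induction or suppression was measured by qRT-PCR, normalised to ACTB/GAPDH/POLR2A, and fitted bidirectionally relative to vehicle.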

Activity calls are given as the source filed them. The calls were made as follows: active = hit-call score of the fitted dose curve at least 0.9, where 1 is the maximum; inactive = score below 0.9.

Sequence of Broad substrate specificity ATP-binding cassette transporter ABCG2 (Homo sapiens) (Q9UNQ0 whole entry, looked up): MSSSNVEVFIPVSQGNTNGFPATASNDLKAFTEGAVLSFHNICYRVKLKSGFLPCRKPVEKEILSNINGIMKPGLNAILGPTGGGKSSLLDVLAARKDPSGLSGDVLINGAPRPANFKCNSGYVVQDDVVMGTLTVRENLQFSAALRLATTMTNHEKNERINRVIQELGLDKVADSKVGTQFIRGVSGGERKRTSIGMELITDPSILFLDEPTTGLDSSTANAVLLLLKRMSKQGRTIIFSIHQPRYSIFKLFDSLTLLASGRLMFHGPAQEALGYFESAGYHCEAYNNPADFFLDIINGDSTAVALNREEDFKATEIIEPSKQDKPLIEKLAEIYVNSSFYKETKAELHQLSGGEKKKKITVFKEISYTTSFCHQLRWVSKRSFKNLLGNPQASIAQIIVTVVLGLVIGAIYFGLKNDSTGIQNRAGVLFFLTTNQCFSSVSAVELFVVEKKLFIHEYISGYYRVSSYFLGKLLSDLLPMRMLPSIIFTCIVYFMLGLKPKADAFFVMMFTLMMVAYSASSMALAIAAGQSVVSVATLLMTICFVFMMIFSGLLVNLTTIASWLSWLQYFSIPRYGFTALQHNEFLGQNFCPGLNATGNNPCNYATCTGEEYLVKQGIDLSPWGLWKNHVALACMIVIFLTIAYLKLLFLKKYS

Consider `Oc1ccc(Cl)cc1Cl`, for which the result in assay [1], in assay [2], in assay [3], in assay [4], in assay [5] and in [6] was inactive. Further, the call in assay [7], in assay [8], in assay [9], in assay [10], in assay [11] and in assay [12] was inactive. Moreover, the result (in [13]; in assay [14]; in the assay with BCL2L11 (gene 10018); in [15]) was inactive.

As for `O=C(NC(=O)c1cc(F)c(F)cc1Cl)Nc1cc(F)ccc1N1CCC(C(=O)O)CC1`, the compound was classed as inactive in assay [1], in [2], in assay [3], in assay [5], in [6] and in [8]. Further, the compound was called inactive in [9], in assay [10], in assay [11], in [12], in assay [13] and in assay [14]. Further, the compound was called inactive (in assay [16]; with BCL2L11 (gene 10018); in assay [15]). The AC50 in assay [4] was 21 µM (active); in [7], 2.05 µM (active).

Consider `CCC(C)c1cc([N+](=O)[O-])cc([N+](=O)[O-])c1O` (configuration not stated), for which the AC50 in assay [1] was 1.5 µM (active); in [2], 3.37 µM (active); in [3] it was 1.07 µM (active); in [4] it was 1.39 µM (active); in [5], 10.7 µM (active); in assay [7], 1.29 µM (active). Also, the AC50 is 1.46 µM (active) in assay [8]; 1.4 µM (active) in [11]; 1.58 µM (active) in [12]; 7.23 µM (active) in assay [14]; 2.24 µM (active) in assay [17]; 1.39 µM (active) with BCL2L11 (gene 10018). Further, in [15], the AC50 was 1.58 µM (active). The result in assay [6], in [9], in assay [10] and in [13] was inactive.

`CC#Cc1cc(C)nc(Nc2ccccc2)n1`: the compound was classed as inactive in assay [1], in [2], in assay [3], in assay [4], in assay [6] and in assay [8]. The compound was called inactive in assay [10], in [11], in assay [13], in assay [14], in assay [17] and in [15]. The AC50 in [5] was 19.2 µM (active); in assay [7], 9.09 µM (active); in assay [9] it was 29.9 µM (active); in assay [12], 50 µM (active); in the assay with BCL2L11 (gene 10018), 13 µM (active).

As a reminder, the AC50 is the concentration giving half of the maximal activity seen.
